This is one part of a sample in which hits are shown more often than they occur.
KDM5B inh: KDM5B demethylase inhibition; hit rate 2.6% among 220,000; Potency, µM (series often up to 57.7 µM), actives largely listed as inhibitors; KDM5B demethylase, FDH-coupled NADH fluorescence (FDH is formaldehyde dehydrogenase); Q9UGL1; active = well fitted inhibition curve with a large enough effect; also: 0% is about no effect; nearly all actives have a fitted effect of over 70% in size
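Here, H3K4me3 peptide (12.5 µM in substrate mix) is demethylated by KDM5BΔAP, 200 nM final, after 10 min compound exposure. Formaldehyde product is coupled through FDH (0.25 U/mL in mix) to NADH fluorescence; 30-min ΔRFU feeds dose-response curves.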
The depositor's hits bear a star; i = inactive; ! = not active in a repeat. Potency is read from the fitted curve at half-maximal effect.

SMILES | KDM5B inh
COc1ccccc1-n1cc(C(=O)N2CCC3(CCNC(=O)CC3)CC2)cn1 | i
Cc1cccc(Nc2nc(N)c(C(=O)c3ccccc3Cl)s2)c1 | i
O=c1c2nc(N3CCC(c4ccccc4)CC3)ccc2ncn1-c1cccnc1 | 35.5µM*
CCOc1ccccc1C(=O)N1CCC2(CC1)CN(c1ncccn1)CC2CO (configuration not stated) | 31.6µM*
COc1ccc(C(=O)N2CCCC3(C2)NC(=O)c2ccccc2O3)cc1 (configuration not stated) | i
O=C(c1cn(-c2ccccc2)nn1)N1CCc2ccccc2C1 | i
O=C1c2cccn2CC(CNS(=O)(=O)c2ccc(F)cc2)N1Cc1ccccc1 (configuration not stated) | i
CCOc1ccc(NC(=O)c2cc3cc(C)ccc3[nH]2)cc1 | i
Fc1cccc(Cl)c1CSc1nnc(-c2c[nH]c3ccccc23)n1C1CC1 | i
COc1ncc(-c2ccnc(-c3nnc(C)n3CCc3ccccc3)c2)cn1 | i
COc1ccccc1CNC(=O)c1cc2c(N3CCCC3)nc(C)cn2n1 | 28.2µM*
CCOc1ccc(/C=C(/C#N)C(=O)c2ccccc2)cc1OC | i
CCCNC(=O)CC(c1ccc(OC)c(OC)c1)c1c[nH]c2c(CC)cccc12 (configuration not stated) | i
CC(=O)c1ccc(NC(=O)C(C)OC(=O)C2=CN3CCS(=O)(=O)N=C3C=C2)cc1 (configuration not stated) | i
O=C(CCC[C@@H]1[C@H]2CCCN3CCC[C@@H](CN1Cc1ccccc1)[C@@H]23)NCCCn1cccn1 | 22.4µM*
Cc1cc(C)n(-c2cccc(CN(C)C(=O)Cn3nnnc3CN3CCOCC3)c2)n1 | i
O=C1NC2(CCN(C(=O)c3ccc4c(c3)OCO4)C2)OCc2ccccc21 (configuration not stated) | i
COc1ccc(C2=NC(C(F)(F)F)(C(F)(F)F)N=C(N3CCOCC3)O2)cc1 | i
Cc1nnnn1CCCN1CCn2nc(CCC(=O)O)cc2C1 | i
COc1ccc(-c2nc(C)nc3c2CCN(Cc2cc(C)on2)CC3)cc1 | 20µM*
Cc1cccc(-n2ncc(C(=O)N3CCOCC3)c2C2CCN(C(=O)OC(C)(C)C)CC2)c1 | i
O=C(NCc1nnc2cc(-c3nc(C4CC4)no3)ccn12)c1ccccc1 | i
COc1ccc(-c2nnsc2C(=O)NC2CCCC2)cc1 | i
CS(=O)(=O)N1CCCN(C(=O)CCc2ccccc2)c2ccccc21 | i
COc1ccccc1CCNC(=O)c1sc(NCC(C)C)nc1C | i
SMILES | KDM5B inh
COCCNC(=O)C1(C)CCCc2cnc(Nc3ccccc3)nc21 (configuration not stated) | i
COc1ccc(-c2nccn3cc(C(=O)Nc4ccc(OC)c(OC)c4)nc23)cc1 | i
Cc1ccc(N2CC(NC(=O)Nc3nc4ccccc4s3)CC2=O)cc1 (configuration not stated) | i
S=c1cc[nH]c(=S)[nH]1 | i
O=C(Cc1ccccn1)NC1CCN(c2nc3ncccc3o2)CC1 | 25.1µM*!
Cc1onc(-c2ccccc2)c1-c1nnc(CN2CCN(CC(=O)N3CCOCC3)CC2)o1 | i
Cn1c(=O)oc2cc(S(=O)(=O)N3CCc4c(nc[nH]c4=O)C3)ccc21 | i
CC(NC(=O)C1CC1)c1ccncc1 (configuration not stated) | i
CN(C(=O)c1ccccc1F)C1CCCc2ccccc21 (configuration not stated) | i
O=C1Nc2ccccc2OCC12CCN(Cc1ccccc1C(F)(F)F)CC2 | i
CCOc1ccc2c(n1)CCN(C(=O)CCc1ccccc1)C2 | i
CCn1c(SCc2nc(N)nc(Nc3ccccc3)n2)nnc1C1CC1 | i
O=C1C[C@@H]2CCN(C(=O)c3ccccc3)C[C@@H]2CCN1Cc1cccnc1 | i
O=C(COC(=O)CCc1nc2ccccc2s1)Nc1ccccc1C(=O)c1ccccc1 | i
N#CCCN(C(=O)COC(=O)c1cc(Cl)ccc1[N+](=O)[O-])c1cccc(C(F)(F)F)c1 | i
COCCC(=O)N[C@@H]1CN(c2ccncn2)C[C@H]1CO | i
Cc1noc(C)c1-c1cc2c(cc(C)n2CCN(C)C)c(-c2ccccc2)n1 | 31.6µM*
CC(=O)N1CCc2cc(C(=O)C(C)n3nnc(-c4cccc(Cl)c4)n3)ccc21 (configuration not stated) | i
Fc1ccc(CSc2nc(CN3CCOCC3)nc3ccccc23)c(Cl)c1 | i
O=c1cc(N2CCOCC2)oc2c(NC3CCOCC3)nccc12 | 35.5µM*
CCOc1ccc2oc(=O)cc(CN(C)Cc3ccccc3)c2c1 | i
O=C1NC2(CCCN(Cc3ccc(F)cc3)C2)COc2ccccc21 (configuration not stated) | 25.1µM*
COc1ccc(-c2nc(C)nc3c2CCN(CC2CCCCC2)CC3)cc1 | 28.2µM*
CNC(=O)c1cc(-c2ccc(O)c(F)c2)cc2c1OCCN2Cc1cccnc1 | 28.2µM*
COc1cc(OC)cc(C(=O)N2CCC3(CC2)NC(=O)N(c2cccc(Cl)c2)N3)c1 | i
SMILES | KDM5B inh
O=C(NCCc1ccc(Cl)cc1)C1CCCN1c1nc2ncccc2o1 (configuration not stated) | i
NC(=O)C1CN(CC(=O)Nc2ccccc2Cl)c2ccccc2O1 (configuration not stated) | i
COc1cc(-c2ccnc3nc(-c4cccs4)nn23)cc(OC)c1OC | 14.1µM*
COc1ccc(-c2cnc3n[nH]c(-c4sccc4C)c3n2)cc1 | i
O=C1[C@@H]2C[C@@H](CN2Cc2ccccn2)Oc2ccccc2N1Cc1ccccc1 | i
O=C1[C@H]2CN(Cc3ccccc3Cl)C[C@H]2C(=O)N1CCN1CCc2ccccc2C1 | i
COCc1ccc2c(c1)c(OC(C)(C)C(=O)Nc1cccnc1)nn2Cc1ccccc1 | i
COc1ccc(-c2ccc3nnc(CNC(=O)c4ccc(OC)nc4OC)n3n2)cc1 | 31.6µM*
O=C1CCCC2=C1C(c1ccc(OCc3ccccc3)cc1)c1c([nH]n(-c3ccccc3)c1=O)N2 (configuration not stated) | i
Cc1ccc(C(=O)C(C#N)C(=O)NCc2ccccc2)cc1C (configuration not stated) | i
O=C(NCCc1cnc(-c2ccccc2)[nH]1)c1ccc(-c2ccccc2)cc1 | i
Cc1cccc(N2CCN(C(=O)c3noc(-c4ccc[nH]c4=O)n3)CC2)c1C | 28.2µM*
O=C(NCc1ccco1)c1cc2cc(Cl)ccc2[nH]1 | i
CCn1ccc(C(=O)N2CCc3nc(NC)nc(C(=O)N4CCCC4)c3C2)n1 | 17.8µM*
Cc1ccc(-n2cnnc2SCC(=O)Nc2nc3c(C)cccc3s2)cc1 | i
CNC(=O)[C@@H]1CN(C(=O)c2cccnc2C)C[C@H]1COC | i
CNC(=O)N1CCC(N2C(=O)C3(CCCCC3)C2c2ccccc2)CC1 (configuration not stated) | i
Clc1cccc(-c2cnc([C@@H]3COCCN3Cc3cnc[nH]3)[nH]2)c1 | i
O=C(NC1CCN(c2cc(-c3ccccc3)[nH]n2)CC1)c1ccccc1 | i
CC(Sc1n[nH]c(-c2ccccc2F)n1)c1nc(C(C)(C)C)no1 (configuration not stated) | i

Screening results as filed in PubChem.
